Compound activity: PubChem BioAssay, several laboratories
Tat transport: inhibitors of E. coli Tat protein transport | E. coli MC4100 TorA-mCherry Tat export, fluorescence | inhibition, % at 10 µM | actives 0.036% (n = 340,000);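 active = mean replicate inhibition at least 50% and at least half of replicates individually reaching 50%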;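 also: exported cargo escapes ClpAP degradation while cytoplasmic cargo is degraded and loses fluorescence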
E coli growth-1: reduces bacterial viability in AddAB counter-screen. AID 449728. E. coli V3065 growth, OD600 absorbance, 18 h. inhibition, % at 11.9 µM. actives 0.27% (n = 330,000);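 active = inhibition above the campaign's mean inhibition across all tested compounds plus 3 SD, cut at about 9.9% in these data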;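 also: uninfected addAB+ strain grown without phage in ampicillin broth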
AddAB inh: less growth of phage-infected E. coli with AddAB | E. coli expressing H. pylori AddAB, absorbance growth | inhibition, % at 11.9 µM | actives 0.29% (n = 330,000) | AID 435030; in the data active = inhibition above about 12%
E coli growth-2: blocks Escherichia coli growth; OD600, 23 h; active compounds read low; OD600 absorbance (test concentration not listed); actives 0.21% (n = 330,000); AID 1053175;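 active = OD600 absorbance below the run mean of sample wells minus 3.6 SD, in any replicate, cut at about 0.56 in these data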
phage Ecoli inh: E. coli growth loss with phage present. AID 651602. actives 0.26% (n = 360,000). growth absorbance. inhibition, % at 11.9 µM; in the data active = inhibition above about 11%
Of the large screens only hits and unclear results are named; the others gave an inactive call. Hits are enriched below; roughly 0.51% of the tested compounds scored in any of these assays.

CCn1cc(C(=O)OCC(=O)NCc2ccccc2Cl)c(=O)c2ccc(C)nc21	E coli growth-2 0.51
C/C(CC(=O)Nc1cc(C)ccn1)=N\NC(=O)c1cccc(C)c1O	phage Ecoli inh 11 (no result: E coli growth-2)
O=C(Nc1ccc(Cl)cc1)Nc1ccc2c(c1)N1CCN=C1S2	E coli growth-2 0.5
CC[C@@H](C(=O)[C@@H](C)[C@@H](O)[C@H](C)[C@@H]1O[C@@H]([C@@H](CC)C(=O)O)CC[C@@H]1C)[C@H]1O[C@]2(C=C[C@@H](O)[C@]3(CC[C@@](C)([C@H]4CC[C@](O)(CC)[C@H](C)O4)O3)O2)[C@H](C)C[C@@H]1C	phage Ecoli inh 12 (no result: E coli growth-1, AddAB inh, E coli growth-2)
CC(C)(C)C1COC(=O)C(Cc2ccc(F)cc2)CC=CCC(CC(=O)NCCO)C(=O)N1 (centres undefined)	none (no result: Tat transport, E coli growth-1, AddAB inh, phage Ecoli inh)
O=C(O)c1ccccc1C(=O)Nc1ccc(S(=O)(=O)Nc2nccs2)cc1	E coli growth-1 11
C=Cc1ncc(OC)c2c1[nH]c1ccccc12	E coli growth-2 0.49 (no result: phage Ecoli inh)
CN1C(=O)C2C(C=Cc3ccccc3)N3C(=O)CN(Cc4ccc(-c5ccccc5)cc4)C(=O)[C@@]3(C)C2C1=O (some centres undefined)	none (no result: Tat transport, E coli growth-1, AddAB inh, phage Ecoli inh)
Cc1cc([N+](=O)[O-])ccc1NC(=O)Nc1ccc(F)cc1F	E coli growth-2 0.51
CCOc1ccc(CNc2ccc3c(c2)nc(C)n3C)cc1	none
O=C1c2ccccc2C(=O)c2c(Nc3ccc(CCO)cc3)ccc(O)c21	none (no result: E coli growth-2)
O=C(Nc1ccc(OC(F)(F)F)cc1)Nc1cccc([N+](=O)[O-])c1	E coli growth-2 0.39
Clc1ccc2c(c1)C(N1CCNCC1)Cc1ccccc1S2 (centres undefined)	E coli growth-2 0.55 (no result: phage Ecoli inh)
CCCCOc1ccc(C(=O)NNC(=S)NC(=O)CC)cc1	none (no result: phage Ecoli inh)
O=C(O)C1=CC(c2csc3ccccc23)CC(OCc2ccc(CO)cc2)O1 (centres undefined)	none (no result: Tat transport, E coli growth-1, AddAB inh, phage Ecoli inh)
O=[N+]([O-])c1ccc(NC(c2ccccc2)c2ccc3cccnc3c2O)cc1 (centres undefined)	none (no result: E coli growth-1, AddAB inh)
Cn1nnnc1SCC1=C(C(=O)O)N2C(=O)C(NC(=O)Cn3nc(C(F)F)cc3C3CC3)C2SC1 (centres undefined)	E coli growth-2 0.49
COc1ccccc1/C=C/C=Nn1c(C)nnc1C	none (no result: Tat transport, E coli growth-1, AddAB inh, phage Ecoli inh)
Oc1ccc(CN2CCCCC2)c2cccnc12	none
C[C@@H]1Cc2c(O)c(O)cc(O)c2C(=O)O1	none (no result: phage Ecoli inh)
Fc1ccc(CON=CC2=C(Cl)c3ccccc3CC2)cc1	none (no result: Tat transport, E coli growth-1, AddAB inh, phage Ecoli inh)
Cc1ccc(C)n1-c1nnc(N2CCC(C(=O)N3CCN(C)CC3)CC2)s1	none
CCC(CC)CN1C(Nc2ccccc2)=NCC1CC(C)C (centres undefined)	none (no result: Tat transport, E coli growth-1, AddAB inh, phage Ecoli inh)
COc1ccc(COC(=O)NN=C(C)CC(=O)Nc2c(C)cc(C)cc2C)cc1	none (no result: Tat transport, E coli growth-1, AddAB inh, phage Ecoli inh)
CCOC(=O)c1cn(CC)c2cc(N3CCCCC3)c(F)cc2c1=O	none
CCn1cc(C(=O)NCc2ccccc2)c(=O)c2cc(F)c(N3CCN(C(=O)c4ccco4)CC3)cc21	none
CC(=O)OCC1=C(C(=O)O)N2C(=O)[C@@H](NC(=O)CSc3ccncc3)[C@H]2SC1	E coli growth-2 0.22 (no result: E coli growth-1, AddAB inh)
CCn1cc(C(=O)N2CCN(c3cccc(C)c3C)CC2)c(=O)c2ccc(C)nc21	E coli growth-2 0.42
O=[N+]([O-])c1ccc(-[n+]2ccc3ccccc3c2)c([N+](=O)[O-])c1	E coli growth-2 0.45
C/C(=N\Nc1ccc([N+](=O)[O-])cc1)c1ccc(C#N)cc1	none (no result: E coli growth-2)
O=C1C=C(NCc2ccccc2)c2ccccc2C1=O	E coli growth-2 0.47 (no result: E coli growth-1, AddAB inh)
c1ccc(-c2ccc(CN3CC4C(c5ccccc5)C5(c6ccccc6)CC4(C5)C3c3ccccc3)cc2)cc1 (centres undefined)	none (no result: Tat transport, E coli growth-1, AddAB inh, phage Ecoli inh)
C=CCc1cccc(/C=N/NC(=O)CNc2cccc3ccccc23)c1O	none (no result: E coli growth-2)
C=CCOC(=O)C1=C(C)NC(=O)NC1C=Cc1ccccc1 (centres undefined)	none (no result: Tat transport, E coli growth-1, AddAB inh, phage Ecoli inh)
CCn1cc(C(=O)OCC(=O)Nc2c(C)cccc2C)c(=O)c2ccc(C)nc21	E coli growth-2 0.49
C=CC1c2cccc(C)c2N(S(=O)(=O)c2ccc(C)cc2)C(c2ccccc2)C1(C#N)S(=O)(=O)c1ccccc1 (centres undefined)	none (no result: Tat transport, E coli growth-1, AddAB inh, phage Ecoli inh)
COc1ccc(C2C=C3CN(C(=O)OC(C)(C)C)S(=O)(=O)C3CC2OC(=O)c2ccc(C(F)(F)F)cc2)cc1 (centres undefined)	none (no result: Tat transport, E coli growth-1, AddAB inh, phage Ecoli inh)
COc1ccc(OC)c(NC(=O)Nc2cccc3ccccc23)c1	E coli growth-1 16
O=c1[nH]c(=O)n(C2CC(O)C(CO)O2)cc1F (centres undefined)	E coli growth-2 0.062 (no result: Tat transport, E coli growth-1, AddAB inh, phage Ecoli inh)
O=C(NCc1ccc(Cl)cc1)C1CCN(S(=O)(=O)c2cccc3nonc23)CC1	E coli growth-2 0.53
CCCOc1ccc(C(=O)NNC(=S)NC(C)=O)cc1	E coli growth-2 0.27
O=C(NN=Cc1cc([N+](=O)[O-])ccc1O)c1cccc2cc[nH]c12	none (no result: Tat transport, E coli growth-1, AddAB inh, phage Ecoli inh)
COc1ccc(CNc2ccc3c(c2)nc(C)n3C)cc1OC	E coli growth-1 13
NS(=O)(=O)c1ccc(N=Nc2c(O)ccc3ccccc23)cc1	none
Cc1noc(NS(=O)(=O)c2ccc(N/C=C/C(=O)c3ccc(F)cc3)cc2)c1C	none
CCCCCCCCCCCCCCCC[N+](C)(C)CCN(Cc1ccc(OC)cc1)c1ncccn1	Tat transport 54 (no result: E coli growth-2, phage Ecoli inh)
CC(=O)Nc1ccc(C=NNC(=O)CCN2CCN(c3ccccc3)CC2)cc1	none (no result: Tat transport, E coli growth-1, AddAB inh, phage Ecoli inh)
Cc1cc(C(F)F)nn1CC(=O)NC1C(=O)N2C(C(=O)O)=C(CSc3nnnn3C)CSC12 (centres undefined)	E coli growth-2 0.19
Oc1c(Cl)cc(CN2CCCCC2)c2cccnc12	E coli growth-1 11 (no result: E coli growth-2, phage Ecoli inh)
O=C(Cn1cc(C(F)(F)F)ccc1=O)NN=Cc1cccc(Cl)c1Cl	none (no result: Tat transport, E coli growth-1, AddAB inh, phage Ecoli inh)
CNC(CC(C)C)C(=O)NC1C(=O)NC(CC(N)=O)C(=O)NC2C(=O)NC3C(=O)NC(C(=O)NC(C(=O)O)c4cc(O)cc(O)c4-c4cc3ccc4O)C(O)c3ccc(c(Cl)c3)Oc3cc2cc(c3OC2OC(CO)C(O)C(O)C2OC2C[C@](C)(N)C(O)C(C)O2)Oc2ccc(cc2Cl)C1O (some centres undefined)	E coli growth-2 0.4
O=C(c1ccco1)N1CCN(C(=NS(=O)(=O)c2cccs2)c2ccccc2Cl)CC1	none (no result: Tat transport, E coli growth-1, AddAB inh, phage Ecoli inh)
CC(C(=O)N1CCNCC1)n1cc(CCCN=C(N)N)nn1 (centres undefined)	none (no result: Tat transport, E coli growth-1, AddAB inh, phage Ecoli inh)
CCCCCCCN(c1ccccc1)[C@@H]1C[C@H]2CCCC(=O)N3CC[C@@H](C1)[C@@H]23	Tat transport 51 (no result: E coli growth-1, AddAB inh, E coli growth-2)
CCOC1OC(C(=O)N2CCN(Cc3ccc4c(c3)OCO4)CC2)=CC(C(C)(C)C)C1CCCO (centres undefined)	none (no result: Tat transport, E coli growth-1, AddAB inh, phage Ecoli inh)
CC(CC(=O)Nc1ccc(C)c(Cl)c1)=NNC(=O)Cc1ccccc1	none (no result: Tat transport, E coli growth-1, AddAB inh, phage Ecoli inh)
Cc1ccc(S(=O)(=O)N=c2sccn2C)cc1	none (no result: Tat transport, E coli growth-1, AddAB inh, phage Ecoli inh)
O=C1c2ccccc2NC(c2ccc(-c3ccccc3F)o2)N1O (centres undefined)	E coli growth-1 12
Cc1nnc(SCC2=C(C(=O)O)N3C(=O)C(NC(=O)Cn4ncc(Cl)c4C)C3SC2)s1 (centres undefined)	E coli growth-2 0.44
O=C(CSc1cccc[n+]1[O-])c1cc(Cl)ccc1Cl	E coli growth-2 0.12
